Measurements taken from the supplement of paper PMC12669032.

Key:
Test in all cases: growth AUC relative to DMSO control (median of replicates) (fraction); higher = more growth (less inhibition), active = hit call of the paper
Details in all cases: 20 µM; 24 h;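 active = AUC reduced over 20% with Padj below 0.05 in at least 2 of 3 replicates; inactive = otherwise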
Akkermansia muciniphila = tested on: Akkermansia muciniphila
Outline: (§1)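 Gut bacterial monocultures were grown anaerobically at 37 °C in mGAM, starting at OD600 0.05, with 20 µM compound (1% DMSO) in round-bottom 96-well plates under pierced gas-permeable seals. OD600 was read hourly for 24 h. Area under the growth curve (minimum OD set to 0) was normalised to the plate median of DMSO controls, or to row and column medians on the industrial chemical plate. The value is the median of three biological replicates grown on separate days.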

Bacteroides caccae = tested on: Bacteroides caccae
Outline: as §1

Bacteroides clarus = tested on: Bacteroides clarus
Outline: as §1

Bacteroides dorei = tested on: Bacteroides dorei
Outline: as §1

Bacteroides stercoris = tested on: Bacteroides stercoris
Outline: as §1

[1] = tested on: Bacteroides thetaiotaomicron
Outline: as §1

Bacteroides uniformis = tested on: Bacteroides uniformis
Outline: as §1

[2] = tested on: Bifidobacterium longum subsp. longum
Outline: as §1

Clostridium difficile = tested on: Clostridium difficile
Outline: as §1

Collinsella aerofaciens = tested on: Collinsella aerofaciens
Outline: as §1

Coprococcus comes = tested on: Coprococcus comes
Outline: as §1

Escherichia coli ED1a = tested on: Escherichia coli ED1a
Outline: as §1

Escherichia coli IAI1 = tested on: Escherichia coli IAI1
Outline: as §1

Eubacterium rectale = tested on: Eubacterium rectale
Outline: as §1

[3] = tested on: Fusobacterium nucleatum subsp. animalis
Outline: as §1

Lactobacillus gasseri = tested on: Lactobacillus gasseri
Outline: as §1

Lactobacillus paracasei = tested on: Lactobacillus paracasei
Outline: as §1

Odoribacter splanchnicus = tested on: Odoribacter splanchnicus
Outline: as §1

[4] = tested on: Parabacteroides distasonis
Outline: as §1

Parabacteroides merdae = tested on: Parabacteroides merdae
Outline: as §1

Measured: growth AUC

CC(COc1ccc(Oc2ccccc2)cc1)Oc1ccccn1 (stereo not given)
inactive: Akkermansia muciniphila 0.989 | Bacteroides caccae 0.949 | Bacteroides clarus 0.98 | Bacteroides dorei 1.01 | Bacteroides stercoris 0.78 | [1] 0.993 | Bacteroides uniformis 0.994 | [2] 1.04 | Clostridium difficile 0.99 | Collinsella aerofaciens 0.994 | Coprococcus comes 0.962 | Escherichia coli ED1a 0.999 | Escherichia coli IAI1 0.968 | Eubacterium rectale 1.04 | [3] 0.97 | Lactobacillus gasseri 0.989 | Lactobacillus paracasei 0.939 | Odoribacter splanchnicus 1.03 | [4] 0.979 | Parabacteroides merdae 0.929

CSC1=N[C@@](C)(c2ccccc2)C(=O)N1Nc1ccccc1
inactive: Akkermansia muciniphila 1.05 | Bacteroides caccae 0.978 | Bacteroides clarus 0.967 | Bacteroides dorei 0.985 | Bacteroides stercoris 1.26 | [1] 0.961 | Bacteroides uniformis 0.986 | [2] 1.04 | Clostridium difficile 0.997 | Collinsella aerofaciens 0.99 | Coprococcus comes 0.988 | Escherichia coli ED1a 1.01 | Escherichia coli IAI1 0.993 | Eubacterium rectale 1.08 | [3] 1.2 | Lactobacillus gasseri 0.853 | Lactobacillus paracasei 0.968 | Odoribacter splanchnicus 0.924 | [4] 0.872 | Parabacteroides merdae 0.953

Clc1nc(Cl)nc(Nc2ccccc2Cl)n1
inactive: Akkermansia muciniphila 1.04 | Bacteroides caccae 1.02 | Bacteroides clarus 0.962 | Bacteroides dorei 1.02 | Bacteroides stercoris 1.07 | [1] 0.995 | Bacteroides uniformis 0.997 | [2] 1.01 | Clostridium difficile 1.03 | Collinsella aerofaciens 1.01 | Coprococcus comes 1.03 | Escherichia coli ED1a 1.01 | Escherichia coli IAI1 0.998 | Eubacterium rectale 0.859 | [3] 1.02 | Lactobacillus gasseri 0.991 | Lactobacillus paracasei 1.01 | Odoribacter splanchnicus 1.08 | [4] 1.04 | Parabacteroides merdae 0.969

Cc1ccccc1[N+](=O)[O-]
inactive: Akkermansia muciniphila 1 | Bacteroides caccae 0.996 | Bacteroides clarus 1 | Bacteroides dorei 1.02 | Bacteroides stercoris 1.01 | [1] 1.01 | Bacteroides uniformis 0.995 | [2] 0.991 | Clostridium difficile 1 | Collinsella aerofaciens 1 | Coprococcus comes 1 | Escherichia coli ED1a 0.997 | Escherichia coli IAI1 0.992 | Eubacterium rectale 1 | [3] 1.03 | Lactobacillus gasseri 1.02 | Lactobacillus paracasei 0.999 | Odoribacter splanchnicus 0.994 | [4] 1.06 | Parabacteroides merdae 0.995

COS(=O)(=O)[O-].Cn1c(-c2ccccc2)cc(-c2ccccc2)[n+]1C
inactive: Akkermansia muciniphila 0.936 | Bacteroides caccae 0.994 | Bacteroides clarus 0.966 | Bacteroides dorei 0.976 | Bacteroides stercoris 0.979 | [1] 0.938 | Bacteroides uniformis 1.01 | [2] 0.925 | Clostridium difficile 1.04 | Collinsella aerofaciens 0.989 | Coprococcus comes 1 | Escherichia coli ED1a 0.98 | Escherichia coli IAI1 0.974 | Eubacterium rectale 1 | [3] 0.985 | Lactobacillus gasseri 0.964 | Lactobacillus paracasei 0.981 | Odoribacter splanchnicus 1.01 | [4] 0.985 | Parabacteroides merdae 0.974

CC(Cc1ccc(C(C)(C)C)cc1)CN1C[C@@H](C)O[C@@H](C)C1 (stereo not given in full)
inactive: Akkermansia muciniphila 1.04 | Bacteroides caccae 1.03 | Bacteroides clarus 0.974 | Bacteroides dorei 1.01 | Bacteroides stercoris 1.07 | [1] 0.996 | Bacteroides uniformis 1.05 | [2] 0.992 | Clostridium difficile 1.02 | Collinsella aerofaciens 1 | Coprococcus comes 1.03 | Escherichia coli ED1a 1.01 | Escherichia coli IAI1 1.06 | Eubacterium rectale 0.983 | [3] 1.07 | Lactobacillus gasseri 1.06 | Lactobacillus paracasei 1.07 | Odoribacter splanchnicus 1.07 | [4] 0.985 | Parabacteroides merdae 0.999

CCOP(=O)(OCC)ON1C(=O)c2cccc3cccc(c23)C1=O
active: Bacteroides dorei 0.754 | Bacteroides stercoris 0.482 | [1] 0.736 | Bacteroides uniformis 0.683 | Odoribacter splanchnicus 0.484 | [4] 0.619 | Parabacteroides merdae 0.794
inactive: Akkermansia muciniphila 1.01 | Bacteroides caccae 0.856 | Bacteroides clarus 0.898 | [2] 1.05 | Clostridium difficile 0.946 | Collinsella aerofaciens 0.936 | Coprococcus comes 0.971 | Escherichia coli ED1a 0.994 | Escherichia coli IAI1 0.958 | Eubacterium rectale 1.16 | [3] 0.961 | Lactobacillus gasseri 0.954 | Lactobacillus paracasei 0.971

O=C(NC(=O)c1c(F)cccc1F)Nc1ccc(Cl)c(Oc2ncc(C(F)(F)F)cc2Cl)c1
inactive: Akkermansia muciniphila 1.14 | Bacteroides caccae 0.985 | Bacteroides clarus 1.02 | Bacteroides dorei 1.1 | Bacteroides stercoris 0.98 | [1] 1.01 | Bacteroides uniformis 1.02 | [2] 0.917 | Clostridium difficile 1.1 | Collinsella aerofaciens 1.08 | Coprococcus comes 0.98 | Escherichia coli ED1a 0.999 | Escherichia coli IAI1 1.01 | Eubacterium rectale 0.951 | [3] 1.1 | Lactobacillus gasseri 1.16 | Lactobacillus paracasei 0.815 | Odoribacter splanchnicus 1.13 | [4] 1.02 | Parabacteroides merdae 0.991

CC(=O)CC(c1ccc(Cl)cc1)c1c(O)c2ccccc2oc1=O (stereo not given)
inactive: Akkermansia muciniphila 0.928 | Bacteroides caccae 0.939 | Bacteroides clarus 0.873 | Bacteroides dorei 0.958 | Bacteroides stercoris 0.91 | [1] 0.938 | [2] 0.939 | Clostridium difficile 1.04 | Collinsella aerofaciens 1.01 | Coprococcus comes 0.987 | Escherichia coli ED1a 0.952 | Escherichia coli IAI1 1.02 | Eubacterium rectale 0.881 | [3] 0.929 | Lactobacillus gasseri 1.3 | Lactobacillus paracasei 0.982 | Odoribacter splanchnicus 0.971 | Parabacteroides merdae 0.954
active: Bacteroides uniformis 0.777 | [4] 0.787

Nc1nc(N)[nH]c(=O)n1
inactive: Akkermansia muciniphila 1.05 | Bacteroides caccae 1.02 | Bacteroides clarus 0.994 | Bacteroides dorei 1.04 | Bacteroides stercoris 1 | [1] 1.01 | Bacteroides uniformis 1.01 | [2] 1.02 | Clostridium difficile 1 | Collinsella aerofaciens 1.1 | Coprococcus comes 1.02 | Escherichia coli ED1a 1.02 | Escherichia coli IAI1 1.03 | Eubacterium rectale 0.978 | [3] 0.964 | Lactobacillus gasseri 0.982 | Lactobacillus paracasei 1.04 | Odoribacter splanchnicus 0.956 | [4] 1.05 | Parabacteroides merdae 1.01

CCNc1nc(NC(C)C(C)C)nc(SC)n1 (stereo not given)
inactive: Akkermansia muciniphila 0.961 | Bacteroides caccae 1.01 | Bacteroides clarus 0.962 | Bacteroides dorei 1 | Bacteroides stercoris 1.04 | [1] 0.915 | Bacteroides uniformis 0.972 | [2] 0.965 | Clostridium difficile 1 | Collinsella aerofaciens 1.05 | Coprococcus comes 0.977 | Escherichia coli ED1a 0.979 | Escherichia coli IAI1 0.991 | Eubacterium rectale 0.89 | [3] 0.997 | Lactobacillus gasseri 1.06 | Lactobacillus paracasei 0.81 | Odoribacter splanchnicus 0.954 | [4] 1.04 | Parabacteroides merdae 0.992

CCC(C)[C@H]1O[C@]2(C=C[C@@H]1C)C[C@@H]1C[C@@H](C/C=C(\C)[C@@H](O[C@H]3C[C@H](OC)[C@@H](O[C@H]4C[C@H](OC)[C@@H](O)[C@H](C)O4)[C@H](C)O3)[C@@H](C)/C=C/C=C3\CO[C@@H]4[C@H](O)C(C)=C[C@@H](C(=O)O1)[C@]34O)O2.CO[C@H]1C[C@H](O[C@H]2[C@H](C)O[C@@H](O[C@@H]3/C(C)=C/C[C@@H]4C[C@@H](C[C@]5(C=C[C@H](C)[C@@H](C(C)C)O5)O4)OC(=O)[C@@H]4C=C(C)[C@@H](O)[C@H]5OC/C(=C\C=C\[C@@H]3C)[C@]54O)C[C@@H]2OC)O[C@@H](C)[C@@H]1O (stereo not given in full)
active: [4] 0.536
inactive: Akkermansia muciniphila 1.22 | Bacteroides caccae 0.965 | Bacteroides clarus 1.07 | Bacteroides dorei 0.965 | Bacteroides stercoris 0.915 | [1] 1.01 | Bacteroides uniformis 1.01 | [2] 0.919 | Clostridium difficile 0.952 | Collinsella aerofaciens 0.996 | Coprococcus comes 0.99 | Escherichia coli ED1a 1.02 | Escherichia coli IAI1 1.01 | Eubacterium rectale 1.01 | [3] 1.15 | Lactobacillus gasseri 0.808 | Lactobacillus paracasei 0.899 | Odoribacter splanchnicus 1.07 | Parabacteroides merdae 1.05

CC(=O)O.CC(=O)O.CC(=O)O.NC(N)=NCCCCCCCCNCCCCCCCCN=C(N)N
inactive: Akkermansia muciniphila 0.692 | Clostridium difficile 0.869 | Collinsella aerofaciens 0.871 | Escherichia coli ED1a 0.966 | Escherichia coli IAI1 0.822 | [3] 0.729 | Lactobacillus gasseri 0.89 | Lactobacillus paracasei 0.834
active: Bacteroides caccae 0.639 | Bacteroides clarus 0.523 | Bacteroides dorei 0.0196 | Bacteroides stercoris 0.0269 | [1] 0.0154 | Bacteroides uniformis 0.158 | [2] 0.195 | Coprococcus comes 0.0653 | Eubacterium rectale 0.0201 | Odoribacter splanchnicus 0.0272 | [4] 0.213 | Parabacteroides merdae 0.025

CCOP(=S)(OCC)SCS(=O)(=O)CC
inactive: Akkermansia muciniphila 1.08 | Bacteroides caccae 0.96 | Bacteroides clarus 1.01 | Bacteroides dorei 0.977 | Bacteroides stercoris 1.09 | [1] 0.996 | Bacteroides uniformis 0.984 | [2] 0.951 | Clostridium difficile 1.01 | Collinsella aerofaciens 1.02 | Coprococcus comes 1.02 | Escherichia coli ED1a 1.01 | Escherichia coli IAI1 0.992 | Eubacterium rectale 1.07 | [3] 1.14 | Lactobacillus gasseri 0.95 | Lactobacillus paracasei 0.967 | Odoribacter splanchnicus 0.993 | [4] 0.999 | Parabacteroides merdae 0.974

CC(Oc1ccc(Oc2ccc(Cl)cc2Cl)cc1)C(=O)O (racemic)
inactive: Akkermansia muciniphila 0.812 | Bacteroides caccae 0.991 | Bacteroides clarus 0.875 | Bacteroides dorei 0.997 | Bacteroides stercoris 0.851 | [1] 0.989 | Bacteroides uniformis 0.98 | [2] 0.903 | Clostridium difficile 1.02 | Collinsella aerofaciens 0.995 | Coprococcus comes 0.943 | Escherichia coli ED1a 0.974 | Escherichia coli IAI1 1.02 | Eubacterium rectale 0.988 | [3] 0.961 | Lactobacillus gasseri 1.16 | Lactobacillus paracasei 0.999 | Odoribacter splanchnicus 1.09 | [4] 1.06 | Parabacteroides merdae 0.956

COC(=O)/C(C)=C/OP(=S)(OC)OC
inactive: Akkermansia muciniphila 0.968 | Bacteroides caccae 0.992 | Bacteroides clarus 0.963 | Bacteroides dorei 0.985 | Bacteroides stercoris 1.02 | [1] 0.978 | Bacteroides uniformis 0.96 | [2] 1.02 | Clostridium difficile 0.984 | Collinsella aerofaciens 1.03 | Coprococcus comes 0.989 | Escherichia coli ED1a 0.987 | Escherichia coli IAI1 0.97 | Eubacterium rectale 0.95 | [3] 1.01 | Lactobacillus gasseri 1.06 | Lactobacillus paracasei 1.07 | Odoribacter splanchnicus 0.95 | [4] 1.03 | Parabacteroides merdae 0.999
